Inconclusive results are not listed. Active and inactive are the calls of the source. Calls follow the shape of the dose curve; as a rule, active = well fitted curve in the direction sought with a large enough effect; inconclusive = small, poorly fitted or top-dose-only effect, or another doubt; inactive = no such curve, though single readings can be large or run the other way.
These compounds were tested against Polyunsaturated fatty acid lipoxygenase ALOX15 (Homo sapiens) (UniProt P16050) (assay: Counterscreen qHTS for inhibitors of human arachidonate 12S-lipoxygenase (ALOX12): ALOX15 Assay). Conditions: purified ALOX15 enzyme activity; series mostly up to 110 µM.
Chain of Polyunsaturated fatty acid lipoxygenase ALOX15 (Homo sapiens) (P16050 whole entry, looked up): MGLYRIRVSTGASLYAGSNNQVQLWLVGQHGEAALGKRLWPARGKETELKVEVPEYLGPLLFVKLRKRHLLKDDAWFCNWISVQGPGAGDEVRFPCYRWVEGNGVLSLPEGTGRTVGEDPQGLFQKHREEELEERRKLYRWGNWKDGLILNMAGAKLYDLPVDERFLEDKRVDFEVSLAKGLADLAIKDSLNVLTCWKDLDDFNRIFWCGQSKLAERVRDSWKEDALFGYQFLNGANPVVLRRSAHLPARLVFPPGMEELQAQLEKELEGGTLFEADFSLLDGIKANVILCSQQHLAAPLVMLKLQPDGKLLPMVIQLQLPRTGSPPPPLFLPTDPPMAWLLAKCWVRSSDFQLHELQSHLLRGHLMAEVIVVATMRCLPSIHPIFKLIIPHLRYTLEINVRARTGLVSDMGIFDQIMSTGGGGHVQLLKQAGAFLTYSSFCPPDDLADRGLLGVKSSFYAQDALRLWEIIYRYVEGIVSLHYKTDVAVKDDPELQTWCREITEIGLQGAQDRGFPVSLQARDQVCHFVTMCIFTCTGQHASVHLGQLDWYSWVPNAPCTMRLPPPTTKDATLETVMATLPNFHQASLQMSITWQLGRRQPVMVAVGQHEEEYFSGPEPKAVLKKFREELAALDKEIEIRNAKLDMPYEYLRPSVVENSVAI
Method in brief: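 Purified human ALOX15 (15hLO-1) at 40 nM in 25 mM HEPES, 0.01% Triton X-100, pH 7.5, preincubated with compound 15 min at RT. Then 50 uM arachidonic acid for 30 min; hydroperoxide detected by Fe-xylenol orange as the 573/405 nm absorbance ratio.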
In the case of `NCc1ccc(-c2ccc(F)cc2)cc1`, the outcome is reported as “inactive”.
`NCc1cccc(-c2cncnc2)c1` was tested, and the outcome was “inactive”.
For `CC1C=CC(C)N1c1ncnc2c1CN(C1CCNCC1)C(=O)CN2C` (configuration not stated), the outcome was “inactive”.
In the case of `COc1cccc(N2C(=O)NC(=NC3CCCCC3)C23CCN(CC2CC2)CC3)c1`, the outcome is reported as “inactive”.
With `CCC(=O)N1Cc2ccccc2CC2(CCN(CC3CCNCC3)CC2)C1` the outcome was “inactive”.
For `Cc1ccc(C(=O)N2CCn3c(nnc3C3CCNCC3)C2)cc1`, the outcome was “inactive”.
With `O=C(c1ccncc1)N1CCC(c2nnc3n2CCNC3)CC1` the outcome was “inactive”.
`CN1CC(=O)N(C2CCNC2)Cc2c(NCC3CCCCC3)ncnc21` (configuration not stated) was tested, and the outcome was “inactive”.
For `COc1cccc([S+](=O)([O-])N2CCn3c(nn(-c4ccc(Cl)cc4)c3=O)C2)c1`, the outcome was “inactive”.
`O=C1NCc2ccccc2CC12CCN(Cc1c[nH]c3ccccc13)CC2` was tested, and the outcome was “inactive”.
In the case of `O=C1NCc2ccccc2CC12CCCN2Cc1ccc(OC(F)(F)F)cc1` (configuration not stated), the outcome is reported as “inactive”.
For `O=C(Nc1ccccc1)N1CCC(c2nnc3n2CCNC3)CC1`, the outcome was “inactive”.
In the case of `O=C1NCc2ccccc2CC12CCCN2Cc1ccc(Cl)cc1` (configuration not stated), the outcome is reported as “inactive”.
For `COc1ccc(CNc2ncnc3c2CN(C2CCCNCC2)C(=O)CN3C)cc1` (configuration not stated), the outcome was “inactive”.
For `O=C1NC2(Cc3ccccc31)CN(C(=O)c1cccc3c1OC(F)(F)O3)C2`, the outcome was “inactive”.
In the case of `CN(C)c1ccc(CN2CCn3c(nn(-c4ccc(Cl)cc4)c3=O)C2)cc1`, the outcome is reported as “inactive”.
For `O=C(c1cc(C2CC2)nc2onc(C3CCCNC3)c12)N1CCCCC1` (configuration not stated), the outcome was “inactive”.
For `O=C1NCc2ccccc2CC12CCN(Cc1cc(O)cc(O)c1)C2` (configuration not stated), the outcome was “inactive”.
For `O=C(c1ccc2c(c1)OCO2)N1CCCC1c1nnc2n1CCNC2` (configuration not stated), the outcome was “inactive”.
With `CC(C)c1nc2c(c(-c3ccc(Cl)cc3)n1)CCN(C(=O)c1ccc3c(c1)OCO3)CC2` the outcome was “inactive”.
In the case of `O=C1NCc2ccccc2CC12CCN(Cc1cnc3ccccc3c1)CC2`, the outcome is reported as “inactive”.
`O=C1NCc2ccccc2CC12CCN(Cc1cccc(Br)c1)C2` (configuration not stated) was tested, and the outcome was “inactive”.
`CC(C)S(=O)(=O)N1CCC(c2nnc3n2CCNC3)CC1` was tested, and the outcome was “inactive”.
With `CN1CC(=O)N(C2CCNC2)Cc2c(NCCc3cccc(F)c3)ncnc21` (configuration not stated) the outcome was “inactive”.
In the case of `Cc1cc(C(=O)NC2CCNCC2)c2c(C3CCNCC3)noc2n1`, the outcome is reported as “inactive”.
`O=C(Nc1ccc(Cl)cc1Cl)c1c[nH]c2cccnc12` was tested, and the outcome was “inactive”.
With `O=C1c2ccccc2CN1C1CCN(Cc2ccsc2)CC1` the outcome was “inactive”.
With `CN1CC(=O)N(C2CCCNCC2)Cc2c1ncnc2N1CCCC(CO)C1` (configuration not stated) the outcome was “inactive”.
For `O=C1NC(=NC2CCCC2)C2(CCN(CC3CCCCC3)CC2)N1c1cc(F)cc(F)c1`, the outcome was “inactive”.
`Fc1ccc(OC2CN(Cc3ccc(C(F)(F)F)cc3)C2)cc1F` was tested, and the outcome was “inactive”.
For `CC(=O)NCCC(=O)N1Cc2ccccc2CC2(CCCN2CCc2ccc(C)cc2)C1` (configuration not stated), the outcome was “inactive”.
With `COc1ccc(N2CC3CCC(C2)N3C(C)=O)cc1` the outcome was “inactive”.
In the case of `O=C1NCc2ccccc2CC12CCN(Cc1ccc3ccccc3c1)C2` (configuration not stated), the outcome is reported as “inactive”.
For `O=C(O)CCCC(=O)N1Cc2ccccc2CC2(CCCN(Cc3ccncc3)C2)C1` (configuration not stated), the outcome was “inactive”.
For `CCN1CCC(c2nc3ccc(F)cc3c(=O)[nH]2)CC1`, the outcome was “inactive”.
With `O=C1NCc2ccccc2CC12CCN(Cc1ccc([N+](=O)[O-])cc1)C2` (configuration not stated) the outcome was “inactive”.
For `CCc1ccc(CN2CCCC3(Cc4ccccc4CNC3=O)C2)s1` (configuration not stated), the outcome was “inactive”.
